Laboratory results from PubChem BioAssay AID1159580 (chemical genetic matrix, 2015).
“And” between values parts separate entries of the source, which are not always exact repeats. Equal values may be shown once. The campaign covered roughly 5,500 compounds. About 2,000 (36%) were called active. About 18% were inconclusive and are not listed. No stated cut-off is given here; in the data, active means normalized growth mostly below about 0.91 (no sharp cut-off); inconclusive means no clear call, values can overlap the other calls; inactive means mostly above about 0.92. The list shows a part of the results.

Assay: chemical genetic growth profiling, strain panel (AID 1159580);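 further: tested at 20 µM; growth read once vehicle control cultures reached saturation at 30 °C; 1 = growth at the plate median or of vehicle wells; lower values mean less growth of the strain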
Conditions: S. cerevisiae deletion strains, growth OD

Measured: normalized growth

CNC(C)[C@H](O)c1ccccc1 (stereo partly drawn)
inactive: locus YAL013W, strain DEP1, hits give low values 1 | locus YAL021C, strain ccr4, hits give low values 1.03 | locus YAL026C, strain drs2, hits give low values 1.01 | locus YAL030W, strain snc1, hits give low values 1.01 | locus YBL061C, strain skt5, hits give low values 1.02 | locus YBR009C, strain hhf1, hits give low values 0.977 | locus YBR021W, strain FUR4, hits give low values 1.07 | locus YBR023C, strain chs3, hits give low values 1.01 | locus YBR171W, strain sec66, hits give low values 0.993 | locus YBR229C, strain ROT2, hits give low values 1.01 | locus YBR231C, strain swc5, hits give low values 1.01 | locus YBR279W, strain paf1, hits give low values 1 | locus YCL011C, strain gbp2, hits give low values 1.01 | locus YCL016C, strain dcc1, hits give low values 1.04 | locus YCL029C, strain bik1, hits give low values 1 | locus YCL061C, strain MRC1, hits give low values 0.995 | locus YCL069W, strain vba3, hits give low values 0.986 | locus YCR088W, strain abp1, hits give low values 0.989 | locus YDL005C, strain med2, hits give low values 0.999 | locus YDL035C, strain GPR1, hits give low values 1.05 | locus YDL040C, strain nat1, hits give low values 1 | locus YDL074C, strain BRE1, hits give low values 1.02 | locus YDL101C, strain DUN1, hits give low values 1.01 | locus YDL134C, strain PPH21, hits give low values 1.04 | locus YDL185W, strain tfp1, hits give low values 0.991 | locus YDL192W, strain arf1, hits give low values 0.998 | locus YDR001C, strain nth1, hits give low values 0.996 | locus YDR069C, strain doa4, hits give low values 1.02 | locus YDR101C, strain arx1, hits give low values 1.02 | locus YDR137W, strain rgp1, hits give low values 1 | locus YDR159W, strain sac3, hits give low values 0.995 | locus YDR162C, strain NBP2, hits give low values 1.02 | locus YDR195W, strain ref2 1.01 | locus YDR297W, strain sur2, hits give low values 1.01 | locus YDR318W, strain mcm21, hits give low values 1 | locus YDR334W, strain swr1, hits give low values 0.983 | locus YDR335W, strain msn5, hits give low values 1.03 | locus YDR388W, hits give low values 0.995 | locus YDR392W, strain spt3, hits give low values 1.05 | locus YDR502C, strain sam2, hits give low values 0.997 | locus YEL003W, strain gim4, hits give low values 0.992 | locus YEL037C, strain rad23, hits give low values 0.986 | locus YEL061C, strain CIN8 (second series), hits give low values 0.993 | locus YEL061C, strain CIN8, hits give low values 1.02 | locus YER015W, strain faa2, hits give low values 1.01 | locus YER016W, strain bim1, hits give low values 1.03 | locus YER110C, hits give low values 0.986 | locus YER111C, strain swi4, hits give low values 1 | locus YER155C, strain BEM2 (second series), hits give low values 1.02 | locus YER155C, strain BEM2, hits give low values 1.01 | locus YER167W, strain BCK2, hits give low values 1.02 | locus YFR010W, strain ubp6, hits give low values 0.96 | locus YGL078C, strain dbp3, hits give low values 0.994 | locus YGL086W, strain mad1, hits give low values 1.01 | locus YGL167C, strain pmr1, hits give low values 1.01 | locus YGL173C, strain kem1, hits give low values 1.01 | locus YGL227W, strain vid30, hits give low values 0.994 | locus YGL240W, strain doc1, hits give low values 0.993 | locus YGL248W, strain PDE1, hits give low values 1.02 | locus YGL253W, strain hxk2, hits give low values 1.01 | locus YGR078C, strain PAC10, hits give low values 1.02 | locus YGR135W, strain pre9, hits give low values 0.986 | locus YGR229C, strain SMI1, hits give low values 1.02 | locus YGR252W, strain gcn5, hits give low values 0.98 | locus YHR013C, strain ard1, hits give low values 1.04 | locus YHR027C, strain rpn1, hits give low values 0.998 | locus YHR030C, strain SLT2, hits give low values 1.02 and 1.05 | locus YHR079C, strain IRE1 (second series), hits give low values 1 | locus YHR079C, strain IRE1, hits give low values 1.03 | locus YHR094C, strain hxt1, hits give low values 0.989 | locus YHR129C, strain ARP1, hits give low values 1.01 | locus YHR142W, strain chs7, hits give low values 1 | locus YHR200W, strain rpn10, hits give low values 0.999 | locus YIL066C, strain RNR3, hits give low values 1.03 | locus YIL073C, strain SPO22, hits give low values 0.991 | locus YIL125W, strain kgd1, hits give low values 1 | locus YIR030C, strain dcg1, hits give low values 1 | locus YJL092W, strain hpr5, hits give low values 1 | locus YJL095W, strain BCK1 (second series), hits give low values 1.01 | locus YJL095W, strain BCK1, hits give low values 1.01 and 1.06 | locus YJL115W, strain asf1, hits give low values 0.993 | locus YJL129C, strain trk1, hits give low values 1.01 | locus YJL134W, strain LCB3, hits give low values 1 | locus YJL154C, strain vps35, hits give low values 0.986 | locus YJL164C, strain tpk1, hits give low values 1.01 | locus YJL166W, strain qcr8, hits give low values 1.01 | locus YJL168C, strain set2, hits give low values 0.991 | locus YJL187C, strain SWE1 (second series), hits give low values 1.01 | locus YJL187C, strain SWE1, hits give low values 1.02 | locus YJR043C, strain POL32, hits give low values 1.04 | locus YJR066W, strain TOR1, hits give low values 0.972 | locus YKL009W, strain mrt4, hits give low values 0.992 | locus YKL068W, hits give low values 0.995 | locus YKL085W, strain MDH1 (second series), hits give low values 1.03 | locus YKL085W, strain MDH1, hits give low values 1.03 | locus YKL160W, strain elf1, hits give low values 1.05 | locus YKL190W, strain CNB1, hits give low values 1.01 | locus YKR001C, strain vps1, hits give low values 0.997 | locus YKR026C, strain gcn3, hits give low values 0.995 | locus YKR091W, strain srl3, hits give low values 1 | locus YLL001W, strain dnm1, hits give low values 1.02 | locus YLL026W, hits give low values 1.02 | locus YLL041C, strain sdh2, hits give low values 0.996 | locus YLR027C, strain aat2, hits give low values 1.02 | locus YLR039C, strain RIC1, hits give low values 0.978 | locus YLR058C, strain SHM2, hits give low values 1.01 | locus YLR102C, strain apc9, hits give low values 0.986 | locus YLR113W, strain HOG1, hits give low values 1.08 | locus YLR221C, strain rsa3, hits give low values 0.984 | locus YLR258W, strain gsy2, hits give low values 1.03 | locus YLR262C, strain YPT6 (second series), hits give low values 0.972 | locus YLR262C, strain YPT6, hits give low values 0.983 | locus YLR268W, strain sec22, hits give low values 0.993 | locus YLR320W, strain mms22, hits give low values 0.994 | locus YLR330W, strain CHS5, hits give low values 1.01 | locus YLR342W, strain FKS1 (second series), hits give low values 1.05 | locus YLR342W, strain FKS1, hits give low values 1.02 | locus YLR357W, strain rsc2, hits give low values 0.958 | locus YLR370C, strain arc18, hits give low values 1.03 | locus YLR371W, strain rom2, hits give low values 0.987 | locus YLR384C, strain iki3, hits give low values 0.995 | locus YLR418C, strain cdc73, hits give low values 1.01 | locus YML016C, strain PPZ1, hits give low values 1.01 | locus YML032C, strain rad52, hits give low values 1 | locus YML120C, strain ndi1, hits give low values 0.996 | locus YML124C, strain tub3, hits give low values 0.991 | locus YMR058W, strain fet3, hits give low values 0.999 | locus YMR078C, strain ctf18, hits give low values 0.989 | locus YMR125W, strain sto1, hits give low values 0.955 | locus YMR129W, hits give low values 1.02 | locus YMR205C, strain PFK2, hits give low values 1 | locus YMR223W, strain ubp8, hits give low values 0.998 | locus YMR231W, strain pep5, hits give low values 1 | locus YMR263W, strain SAP30, hits give low values 1.01 | locus YMR307W, strain GAS1, hits give low values 1.17 | locus YNL067W, strain RPL9B, hits give low values 1 | locus YNL071W, strain lat1, hits give low values 0.991 | locus YNL183C, strain NPR1, hits give low values 0.982 | locus YNL209W, strain ssb2, hits give low values 0.999 | locus YNL233W, strain BNI4, hits give low values 1.02 | locus YNL248C, strain rpa49, hits give low values 0.969 | locus YNL250W, strain rad50, hits give low values 0.989 | locus YNL271C, strain bni1, hits give low values 0.982 | locus YNL298W, strain CLA4, hits give low values 1.02 | locus YNL307C, strain MCK1, hits give low values 1 | locus YNL322C, strain KRE1 (second series), hits give low values 1.01 | locus YNL322C, strain KRE1, hits give low values 1.05 | locus YNR049C, strain mso1, hits give low values 0.996 | locus YNR052C, strain pop2, hits give low values 1 | locus YOL006C, strain TOP1, hits give low values 1.16 | locus YOL012C, strain htz1 1.33 | locus YOL147C, strain pex11, hits give low values 0.982 | locus YOR001W, strain rrp6, hits give low values 0.934 | locus YOR061W, strain CKA2, hits give low values 1.02 | locus YOR069W, strain VPS5, hits give low values 1.01 | locus YOR070C, strain gyp1, hits give low values 1.02 | locus YOR080W, strain dia2, hits give low values 1.01 | locus YOR083W, strain WHI5, hits give low values 1.04 | locus YOR106W, strain vam3, hits give low values 1.03 | locus YOR136W, strain idh2, hits give low values 1 | locus YOR144C, strain elg1, hits give low values 0.995 | locus YOR184W, strain ser1, hits give low values 1 | locus YOR231W, strain MKK1, hits give low values 1.06 | locus YOR265W, strain rbl2, hits give low values 1.01 | locus YOR270C, strain vph1, hits give low values 0.952 | locus YOR290C, strain snf2, hits give low values 1.06 | locus YOR316C, strain cot1, hits give low values 0.995 | locus YPL051W, strain arl3, hits give low values 1.03 | locus YPL055C, strain LGE1, hits give low values 1.01 | locus YPL078C, strain atp4, hits give low values 1.03 | locus YPL106C, strain sse1, hits give low values 1.04 | locus YPL240C, strain hsp82, hits give low values 0.992 | locus YPL256C, strain CLN2, hits give low values 1.04 | locus YPR119W, strain clb2, hits give low values 0.991 | locus YPR141C, strain kar3, hits give low values 0.985 | locus YPR163C, strain tif3, hits give low values 0.998 | locus YPR167C, strain met16, hits give low values 0.99 | strain wtn01, hits give low values 1
